Among all 310,000 compounds or so, about 14,000 (4.5%) showed an effect of 50% or more. The effect is printed as a negative number. This excerpt belongs to a sample that is enriched for strong results.
target: human ether-à-go-go-related gene (hERG) potassium channel (human, UniProt Q12809); assay: primary screen, population patch clamp on CHO cells stably expressing hERG; higher = less effect of the substance
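Note: peak tail current of the secondary pulse compared with the same well before compound.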

Sequence of human ether-à-go-go-related gene (hERG) potassium channel (Q12809 whole entry, looked up): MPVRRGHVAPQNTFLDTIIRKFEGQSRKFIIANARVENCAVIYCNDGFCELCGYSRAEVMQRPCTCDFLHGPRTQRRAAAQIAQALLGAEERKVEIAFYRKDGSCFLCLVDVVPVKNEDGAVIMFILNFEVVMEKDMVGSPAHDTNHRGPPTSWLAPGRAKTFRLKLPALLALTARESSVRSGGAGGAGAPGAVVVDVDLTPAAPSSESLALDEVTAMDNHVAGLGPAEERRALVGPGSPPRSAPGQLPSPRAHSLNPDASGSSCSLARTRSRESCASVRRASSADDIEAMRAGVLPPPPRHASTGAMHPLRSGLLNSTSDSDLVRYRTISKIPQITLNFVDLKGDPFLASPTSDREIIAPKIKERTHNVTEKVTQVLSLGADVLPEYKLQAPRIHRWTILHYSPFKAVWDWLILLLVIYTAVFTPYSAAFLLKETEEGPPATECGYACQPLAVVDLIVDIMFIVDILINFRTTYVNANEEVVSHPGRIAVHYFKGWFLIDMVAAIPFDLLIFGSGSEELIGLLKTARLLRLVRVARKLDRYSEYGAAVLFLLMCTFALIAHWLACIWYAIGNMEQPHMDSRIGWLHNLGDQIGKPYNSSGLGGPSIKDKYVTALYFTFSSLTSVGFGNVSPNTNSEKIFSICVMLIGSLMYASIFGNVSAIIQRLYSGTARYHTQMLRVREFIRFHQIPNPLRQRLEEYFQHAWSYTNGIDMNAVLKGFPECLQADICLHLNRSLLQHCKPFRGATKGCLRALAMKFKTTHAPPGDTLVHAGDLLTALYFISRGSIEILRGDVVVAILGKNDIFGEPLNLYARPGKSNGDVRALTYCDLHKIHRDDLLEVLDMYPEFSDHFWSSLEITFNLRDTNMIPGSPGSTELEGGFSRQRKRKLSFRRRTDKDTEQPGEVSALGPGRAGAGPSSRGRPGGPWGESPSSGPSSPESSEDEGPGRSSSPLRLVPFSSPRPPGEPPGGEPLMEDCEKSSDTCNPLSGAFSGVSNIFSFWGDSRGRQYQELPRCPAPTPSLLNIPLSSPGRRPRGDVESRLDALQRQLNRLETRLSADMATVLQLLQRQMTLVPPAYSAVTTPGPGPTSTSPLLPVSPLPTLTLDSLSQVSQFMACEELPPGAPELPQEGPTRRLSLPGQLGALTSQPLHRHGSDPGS

First: Cc1ccc(NC(=O)c2cnccn2)cc1
Second: CCCCCC(=O)Nc1ccc(-c2cn3cccnc3n2)cc1
The “hERG current change (%, negative = inhibition) at 10uM” value of the first is lower: 15.8% for the first, 16.4% for the second.

Going from `CCCn1c(Cc2ccccc2)nnc1SCC(=O)N1CCOCC1` to `Cc1cccc(-c2nnc(SCC(=O)O)n2Cc2ccccc2)c1`, the “hERG current change (%, negative = inhibition) at 10uM” value falls from 16.7% to -6.26%.

Compared with `NC(=S)N/N=C/c1ccc([N+](=O)[O-])cc1`, `O=C(CNc1ccc2c(c1)OCO2)N/N=C\c1ccccc1Cl` is higher in “hERG current change (%, negative = inhibition) at 10uM” value: -8.06% for the first, 3.98% for the second.

Going from `O=C(CC1C(=O)NCCN1Cc1ccc(Cl)c(F)c1)NCC1CCOCC1` (stereo not drawn) to `COc1ccc(NC(=O)N2CCCC2C(=O)NCC2CCCCC2)cc1` (stereo not drawn), the “hERG current change (%, negative = inhibition) at 10uM” value falls from 9.07% to 0.904%.

Going from `CCOC(=O)C1(Cc2ccc(O)cc2)NC(c2ccccc2F)C2C(=O)N(C)C(=O)C21` (stereo not drawn) to `COc1ccc(CCNC(=O)c2ccc3ccccc3n2)cc1`, the “hERG current change (%, negative = inhibition) at 10uM” value falls from -2.04% to -5.65%.

Going from `CCC(=O)NC(c1cccs1)c1cc([N+](=O)[O-])c2cccnc2c1O` (stereo not drawn) to `CC(=O)c1c(C)[nH]c(C(=O)CSc2nnc(-c3cccs3)n2Cc2ccccc2)c1C`, the “hERG current change (%, negative = inhibition) at 10uM” value falls from 15% to -25.6%.

Going from `CC1=NNC(=O)C1CCC(=O)N/N=C(\C)c1ccccc1` (stereo not drawn) to `CC(=O)Nc1ccc(NC(=O)c2sc(-c3ccccc3)nc2C)cc1`, the “hERG current change (%, negative = inhibition) at 10uM” value falls from 28.3% to 10.6%.

Compared with `CCCCOc1ccc(NC(=O)CSc2nnnn2C)cc1`, `COc1ccc(NC(=O)Cn2cc(C#N)c3ccccc32)cc1` is higher in “hERG current change (%, negative = inhibition) at 10uM” value: -2.43% for the first, 15.3% for the second.

Going from `NCCNc1cc(N2CCCC2)ccc1[N+](=O)[O-]` to `CN1CCN(NC(=O)c2ccc(Cl)c([N+](=O)[O-])c2)CC1`, the “hERG current change (%, negative = inhibition) at 10uM” value rises from 4.66% to 8.74%.

Compared with `O=C(C1CCCC1)N1CCN(S(=O)(=O)c2ccc(F)cc2)CC1`, `O=C(CN1CCN(c2ccccc2O)CC1)NC(=O)NC1CCCC1` is lower in “hERG current change (%, negative = inhibition) at 10uM” value: 15.9% for the first, -0.609% for the second.

Compared with `COc1cc(C2C(C(=O)c3ccc(C)o3)=C(O)C(=O)N2Cc2cccnc2)ccc1O` (stereo not drawn), `CCOC(=O)c1c(C)[nH]c(C)c1C(=O)CSc1nnc(-c2ccco2)n1Cc1ccccc1` is lower in “hERG current change (%, negative = inhibition) at 10uM” value: 10.9% for the first, -19.3% for the second.

First: O=C(CCC(=O)NC1CCN(Cc2ccccc2)CC1)NCc1ccco1
Second: Cc1nnc(SCC(=O)NC(=O)NCc2ccco2)n1Cc1ccccc1
The “hERG current change (%, negative = inhibition) at 10uM” value of the first is higher: -1.88% for the first, -6.26% for the second.

Compared with `N#CCSc1nnc(COc2cccc3ccccc23)n1-c1cccc(Cl)c1`, `Cc1cccc(-c2nnc(SCC#N)n2-c2cccc(Cl)c2)c1` is lower in “hERG current change (%, negative = inhibition) at 10uM” value: 8.77% for the first, -62.5% for the second.

First: Cc1cccc(-c2nnc(SCC#N)n2Cc2ccccc2)c1
Second: Cc1cccc(-c2nnc(SCC#N)n2-c2ccccc2)c1
The “hERG current change (%, negative = inhibition) at 10uM” value of the first is lower: -66.6% for the first, -54.7% for the second.

Going from `Cc1ccc(-n2c(SCCN)nnc2-c2cccc(C)c2)cc1.O=C(O)C(=O)O` to `Cc1cccc(-c2nnc(SCC#N)n2C)c1`, the “hERG current change (%, negative = inhibition) at 10uM” value rises from -38% to 13.2%.

First: Cc1cc(C)nc(SCc2nnc(SCC#N)n2-c2cccc(Cl)c2)n1
Second: N#CCSc1nnc(-c2ccccc2O)n1Cc1ccccc1
The “hERG current change (%, negative = inhibition) at 10uM” value of the first is lower: -17.6% for the first, 5.13% for the second.

Compared with `COC(=O)c1ccc(C2NC(=O)c3c(sc(C)c3C)N2)cc1` (stereo not drawn), `COc1cc(C)nc(N2CCCC(C(=O)Nc3cc(Cl)ccc3OC)C2)n1` (stereo not drawn) is lower in “hERG current change (%, negative = inhibition) at 10uM” value: 10.7% for the first, 9.96% for the second.

First: COc1cccc(NC(=S)N(Cc2ccccn2)Cc2ccccc2Cl)c1
Second: c1ccc(CSc2nnc(-c3ccco3)n2Cc2ccccc2)cc1
The “hERG current change (%, negative = inhibition) at 10uM” value of the first is higher: 5.73% for the first, -46% for the second.

Going from `O=C(CN(Cc1ccccc1)S(=O)(=O)c1ccccc1)N/N=C/c1ccc2c(c1)OCO2` to `O=c1nc2ccccc2c(NS(=O)(=O)c2ccccc2)n1-c1ccccc1`, the “hERG current change (%, negative = inhibition) at 10uM” value falls from 8.28% to 2.7%.

Compared with `C(=N\C(/N=C/c1ccco1)c1ccco1)/c1ccco1`, `c1ccc(CSc2nnc(-c3ccco3)n2Cc2ccco2)cc1` is lower in “hERG current change (%, negative = inhibition) at 10uM” value: -5.1% for the first, -34.6% for the second.

First: Cn1ncn2c(=O)c3c(nc12)-c1ccccc1CC31CCCC1
Second: CCCc1cc(N2CCCC(C(=O)Nc3c(OC)cccc3OC)C2)n2ncnc2n1 (stereo not drawn)
The “hERG current change (%, negative = inhibition) at 10uM” value of the first is higher: 1.56% for the first, -10.7% for the second.

First: Nc1ccc2nc(-c3ccccc3)[nH]c2c1
Second: Cc1ccccc1CSc1nnc(-c2cccs2)n1Cc1ccco1
The “hERG current change (%, negative = inhibition) at 10uM” value of the first is higher: 6.5% for the first, -41.7% for the second.

Going from `COc1ccc(Cl)cc1NC(=O)C1CCCN(S(C)(=O)=O)C1` (stereo not drawn) to `CCCc1cc(N2CCCC(C(=O)Nc3cc(Cl)ccc3OC)C2)n2ncnc2n1` (stereo not drawn), the “hERG current change (%, negative = inhibition) at 10uM” value falls from 5.29% to -70.8%.

Compared with `CCCc1cc(N2CCCC(C(=O)Nc3ccc(OC)cc3OC)C2)n2ncnc2n1` (stereo not drawn), `COc1ccc(NC(=O)C2CCCN(c3cnccn3)C2)c(OC)c1` (stereo not drawn) is higher in “hERG current change (%, negative = inhibition) at 10uM” value: -51.4% for the first, 21.4% for the second.

Going from `O=C(Cc1ccccc1)NCCC1=CCCCC1` to `O=C(CSc1nnc(-c2ccco2)n1Cc1ccccc1)NC(=O)NCc1ccccc1`, the “hERG current change (%, negative = inhibition) at 10uM” value falls from 9.32% to -13.3%.

Compared with `CC(=O)Nc1ccc(NC(=O)C(C)Sc2nnc(C3CC3)n2-c2ccccc2)cc1` (stereo not drawn), `O=C(CSc1nnc(-c2ccco2)n1Cc1ccccc1)NC(=O)NCc1ccco1` is lower in “hERG current change (%, negative = inhibition) at 10uM” value: 8.37% for the first, -74.7% for the second.

Compared with `COc1ccc(N2CCN(C(=O)c3ccc4c(c3)OCO4)CC2)cc1`, `Cc1ccc(C(=O)CSc2nnc(-c3ccco3)n2Cc2ccccc2)cc1` is higher in “hERG current change (%, negative = inhibition) at 10uM” value: -21.7% for the first, -17.8% for the second.

First: O=C1c2ccccc2C(=O)N1CCSc1nnc(-c2ccco2)n1Cc1ccccc1
Second: CC(=O)c1c(C)[nH]c(C(=O)CSc2nnc(-c3ccco3)n2Cc2ccccc2)c1C
The “hERG current change (%, negative = inhibition) at 10uM” value of the first is lower: -72.8% for the first, -61.5% for the second.

`Cc1ccccc1CSc1nnc(-c2ccco2)n1Cc1ccco1` was tested, and the “hERG current change (%, negative = inhibition) at 10uM” value was -75.4%.
